Hit rate of the full screen: of about 330,000 compounds, about 1,500 (0.45%) were called active. Not shown: some 6% with an inconclusive outcome. The call rests on the fitted dose curve; tested in A549 cells. Shown is part of a subset that was picked to be rich in actives. Where a call stands in place of a potency, no number is given.

We go through 92 molecules from PubChem BioAssay AID720580 (National Center for Advancing Translational Sciences (NCATS), 2013).
Potency means the concentration at half of the fitted maximal effect.

The test in a line: qHTS for Stage-Specific Inhibitors of Vaccinia Orthopoxvirus: Venus Reporter Primary qHTS. Further: nearly all actives have a fitted effect of over 30% in size. Conditions: Vaccinia virus Venus reporter expression, fluorescence; series mostly up to 36.5 µM.
In the case of `CNC(=O)C(NC(=O)c1ccccc1)=C(C)C`, the Potency entry is “inactive”.

Consider `COC1=C(N2CCOCC2)C(=O)c2ccccc2C1=O`, for which the Potency entry was “inactive”.

For the molecule `O=C(NCc1ccc(F)cc1)c1cc(C2CCCCN2C(=O)C2CCCCC2)on1` (configuration not stated), the Potency result was “inactive”. Same read-out and setting: then `CCCCCCCCCCOC(=O)Cn1c(COc2cccc(OC)c2)[n+](C)c2ccccc21`, with 11.2 µM (active); and `O=C(Nc1ccccc1)c1ccccc1OCc1ccccc1`, with “inactive”; and `Cc1cccc(C)c1NC(=O)C(c1cccc2ccccc12)n1c(=O)c(-c2ccco2)nc2ccccc21` (configuration not stated), with “inactive”.

Take `CCCNC(=O)C1(C)CCN(Cc2ccc(Cl)c(Cl)c2)C1` (configuration not stated): the Potency result was “inactive”. On the same count and under the same terms, as for `CCC(C(=O)NC(C)(C)C)n1c(-c2ccccc2)nc2ccccc21` (configuration not stated), the entry is “inactive”; as for `C=CC[C@@H](CC(=O)N[C@H](CO)Cc1ccccc1)C(=O)N[C@H](C)COC(=O)[C@@H](CC=C)Cc1ccc(F)cc1`, “inactive”; as for `Brc1cccc[n+]1Cc1cccc(C[n+]2ccccc2Br)c1`, “inactive”. The same measure, in the same setting: then `CN(N=O)c1ccc(C=C2c3ccccc3-c3ccccc32)cc1`, with “inactive”; and `COc1ccc(-c2cc3nc(NCCOc4ccccc4)ccn3n2)cc1`, with “inactive”; and `Clc1ccc(Cn2ncc3c(NCc4cccnc4)ncnc32)cc1`, with 8.91 µM (active). On the same count and under the same terms, as for `CCCC[C@@H]1CN=C(N)N1CCCC`, the entry is “inactive”; as for `CC(=O)OC1C2(CC3N4C(=O)C5(CO)SSC4(CC31O)C(=O)N5C)OC(C)C(C)(C)C2=O` (configuration not stated), 3.16 µM (active); as for `Cc1cc(Br)cn2c(Cc3ccsc3)c(-c3ccc(C#N)cc3)nc12`, “inactive”.

As for `Cc1ccc2nc(-c3ccccc3)c(CC3CCCCC3)n2c1`, the Potency result is “inactive”. The same measure, in the same setting: as for `CN(C)CCNC(=O)c1ccc(Cl)c2cc3ccccc3nc12`, the figure is 4.47 µM (active); as for `CC(C)(C)C1CCC(NC(=O)c2cnn3c2NC(=C2CC2)C=C3C(F)F)CC1` (configuration not stated), “inactive”. On the same count and under the same terms, as for `COc1ccc(-c2nc3ccc(Br)cn3c2Cc2ccc(C)cc2)cc1OC`, the entry is “inactive”; as for `Cn1c(NN)nc2sc3c(c2c1=O)CCC3`, “inactive”; as for `CC1(C(=O)Nc2ccc3c(c2)OCCO3)CCN1C(=O)Cc1cc(F)ccc1F` (configuration not stated), “inactive”.

In the case of `COc1ccccc1Cc1c(-c2ccc(Cl)cc2)nc2ccc(Cl)cn12`, the Potency result was “inactive”. Same read-out and setting: as for `CCOc1cc(N2CCOCC2)c(OCC)cc1NC(=O)COc1cccc(Cl)c1`, the entry is “inactive”. Still for that read-out and setting: as for `CC(=O)NCCNC(=O)c1cc(-c2cccc3ccccc23)nc2ccccc12`, the entry is “inactive”; as for `C/C(=N\NC(=O)c1ccccc1F)c1ccccn1`, “inactive”. As to `CCC(C)N1C(=O)S/C(=C/c2ccc(Sc3nc4ccccc4[nH]3)o2)C1=O` (configuration not stated), the Potency was 11.2 µM (active). For the molecule `CC(=O)Nc1cccc(-c2cc(NC(C)=O)c3ncc(-c4ccccc4)n3c2)c1`, the Potency entry is “inactive”.

On to `CCOP(=O)(OCC)C(Cc1ccccc1)N=C(c1ccccc1)c1ccccc1` (configuration not stated), for which the Potency entry is “inactive”. Still for that read-out and setting: then `CCc1ccc(-c2nn(-c3ccccc3C)cc2C(=O)N2CCN(C3CCS(=O)(=O)C3)CC2)cc1` (configuration not stated), with “inactive”; and `Cc1c(CCO)sc[n+]1CC(=O)c1ccc2ccccc2c1`, with “inactive”; and `C/C(=N\NC(=O)Cc1ccc(Cl)cc1)c1ccccn1`, with 6.31 µM (active).

With `OC(CBr)C[n+]1cccc2cc(Br)ccc21` (configuration not stated), the Potency result is “inactive”. For the molecule `CCOc1cc(N2CCOCC2)c(OCC)cc1NC(=O)c1cc(C)nc2ccccc12`, the Potency result is “inactive”. The same measure, in the same setting: as for `COc1ccc(Cc2nnc(N/N=C/c3ccccc3O)[nH]c2=O)cc1OC`, the figure is 1.26 µM (active). On the same count and under the same terms, then `Cn1c(=O)[nH]c(=O)c2c1nc(N1CCN(CCO)CC1)n2CCSc1nc2ccccc2s1`, with “inactive”. Same read-out and setting: then `COc1ccc(Br)c(Cn2c(C)c(C(=O)NCc3cccs3)sc2=O)c1`, with “inactive”; and `O=C(CSc1nc2ccccc2[nH]1)Nc1nc(-c2ccccc2)c(-c2ccccc2)o1`, with “inactive”; and `O=C(Nc1ccccc1)c1ccc2c(c1)OCCCO2`, with “inactive”. For the molecule `CN(C)CCNC(=O)Nc1cccc(Cl)c1Cl`, the Potency entry is “inactive”. As for `C=CC[C@@H](CC(=O)N[C@H](CO)Cc1ccccc1)C(=O)N[C@@H](COC(=O)[C@@H](CC=C)Cc1ccc(F)cc1)Cc1c[nH]c2ccccc12`, the Potency result is “inactive”. For `COC(=O)C1CCCCN1Cc1ccc2c(c1)CN(Cc1cc(OC)c3c(c1)OCO3)CCO2` (configuration not stated), the Potency result is “inactive”. Still for that read-out and setting: then `Cn1c(=O)[nH]c(=O)c2c1nc(N1CCN(C(c3ccccc3)c3ccccc3)CC1)n2CCO`, with 12.6 µM (active); and `O=C(NC1CCCC1)C1c2ccccc2OCC(=O)N1Cc1ccccc1` (configuration not stated), with “inactive”; and `CC(C)(C)CC(C)(C)NCC(O)COCCOc1ccc(Br)cc1` (configuration not stated), with 10 µM (active). Same read-out and setting: then `CCOC(=O)[C@]12CCC=C1N(CCC1=CCCCC1)C(=O)[C@H](CC(=O)NCc1ccc(C)o1)C2`, with “inactive”. The same measure, in the same setting: as for `COC(=O)[C@@]12C[C@@H](CC(=O)NCc3cccc(C(F)(F)F)c3)C(=O)N(Cc3ccco3)C1=CCC(C)(C)C2`, the entry is “inactive”; as for `COc1cc(C(O)c2nc(-c3cnn(C)c3)cs2)ccc1F` (configuration not stated), “inactive”; as for `C#CCOCCOCCOCCNc1nc(N2CCN(C(=O)Cn3cc(CCCCN)nn3)CC2)nc(N2CCN(C(=O)[C@H](CCCCN)n3cc(CCC(=O)O)nn3)CC2)n1`, “inactive”. Regarding `CC(C)(C)NCC(O)COc1cccc2[nH]c(=O)[nH]c12` (configuration not stated), the Potency result is “inactive”.

For the molecule `COC(=O)c1ccc2nc(-c3ccc(F)cc3)c(Cc3ccc(C)cc3)n2c1`, the Potency entry is “inactive”. On the same count and under the same terms, then `CCOC(=O)C1=CC[C@@H](c2ccccc2)N(S(=O)(=O)c2ccc(C)cc2)[C@H]1c1ccc(CC)cc1`, with “inactive”. Same read-out and setting: then `Cn1c(Nc2cccc(Cl)c2)nc2ccccc21`, with “inactive”; and `O=C(Nc1ccc(Cl)c(C(F)(F)F)c1)C1Cc2c(-c3ccccc3Oc3ccccc3)ccnc2O1` (configuration not stated), with “inactive”; and `CCCC[C@@H]1CN=C(N)N1CCc1cccc(F)c1`, with “inactive”.

`CN(C)Cc1cn(-c2ccccc2)nc1-c1ccccc1`: the Potency result is “inactive”. On the same count and under the same terms, as for `COc1c(O)ccc2c1CN1CCc3cc4c(cc3C1C2)OCO4` (configuration not stated), the figure is 11.2 µM (active).

In the case of `N=C1c2ccccc2-c2ccccc21`, the Potency result is “inactive”. On the same count and under the same terms, then `CCc1ccc(-c2nn(-c3ccccc3)cc2CSC(=N)N)cc1`, with 11.2 µM (active). For `COC(=O)c1ccc(COc2ccc(/C=N/NC(=O)C(=O)Nc3ccc(OC)cc3)cc2OC)o1`, the activity change, negative = inhibition was 4.27% [at 7.34 µM] (inactive). In the case of `COC(=O)C1(C(=O)OC)C/C=C\CN(S(=O)(=O)c2ccccc2[N+](=O)[O-])CCC1`, the Potency result was “inactive”. Still for that read-out and setting: as for `CC(=O)c1cccc(-c2cnc3c(NC=O)cc(-c4cccc(C(=O)N(C)C)c4)cn23)c1`, the entry is “inactive”. On the same count and under the same terms, as for `C#CCOCCOCCOCCNc1nc(N2CCN(C(=O)[C@H](C(C)C)n3cc(CCO)nn3)CC2)nc(N2CCN(C(=O)[C@H]([C@@H](C)CC)n3cc(CCCN=C(N)N)nn3)CC2)n1`, the entry is “inactive”; as for `CC(=O)/C(=N\Nc1ccc(Cl)cc1Cl)Sc1cccc2cccnc12`, 10 µM (active); as for `COc1ccc(NC(=O)c2cnc(NS(=O)(=O)c3ccccc3)nc2)cc1`, “inactive”.

As for `Fc1cccc(Cc2c(-c3cccc(Cl)c3)nc3ccc(Br)cn23)c1`, the Potency entry was “inactive”.

`C#CCOCCOCCOCCNc1nc(N2CCN(C(=O)[C@H](CCC(=O)O)n3cc(CN)nn3)CC2)nc(N2CCN(C(=O)[C@H](CCC(=O)O)n3cc(CN)nn3)CC2)n1`: the Potency result is “inactive”. On to `COc1ccc(S(=O)(=O)N[C@@H]2C=C[C@@H](CC(=O)N3CCc4ccccc4C3)O[C@@H]2CO)cc1`, for which the Potency entry is “inactive”. On the same count and under the same terms, then `CC1(C(=O)NCC2CCOCC2)Cc2c(-c3cccc(C(N)=O)c3)ccnc2O1` (configuration not stated), with “inactive”; and `COc1cc(CNc2ncnc3c2ncn3[C@H]2CN(Cc3cccs3)C[C@@H](CO)O2)cc(OC)c1OC`, with “inactive”; and `Cc1ccc(-c2nn(-c3ccccc3)cc2/C=N/NC(=O)c2ccc3c(c2)OCO3)cc1`, with “inactive”. On the same count and under the same terms, then `CC(=O)c1ccc(-c2cnc3c(NC=O)cc(-c4cccc(NS(C)(=O)=O)c4)cn23)cc1`, with 11.2 µM (active); and `CCC(C)N(c1ccc(/C=C/c2ccnc3ccccc23)cc1)C(C)CC` (configuration not stated), with “inactive”; and `COC(=O)Cc1ccc(OC2(C)CCN(Cc3ccc4c(c3)OCCO4)C2)cc1` (configuration not stated), with “inactive”. On the same count and under the same terms, then `CC1=C(C(=O)Nc2ccccc2)SCCO1`, with “inactive”; and `CCN1CCC(O)(/C=C/c2ccc(C)cc2)C(C(=O)/C=C/c2ccc(C)cc2)C1` (configuration not stated), with 17.8 µM (active).

On to `Cc1cccc(NC(=O)NC(=S)NC(=O)c2ccccc2)c1`, for which the Potency is 10 µM (active). The same measure, in the same setting: then `CN(C(=N)N)c1ccc(/C=C2\C=Cc3ccccc32)cc1`, with “inactive”; and `COC1C(O)C(C)OC(OC2CCC3(C=O)C(CCC4C3CCC3(C)C(C5=CC(=O)OC5)CCC43O)C2)C1O` (configuration not stated), with 0.1 µM (active); and `Nc1nc(SCc2ccc([N+](=O)[O-])cc2)c2ncn(C3OC(CO)C(O)C3O)c2n1` (configuration not stated), with “inactive”. Same read-out and setting: as for `CN(C)C(=O)c1coc2nc3ccccc3nc12`, the entry is “inactive”; as for `CC(=CCOc1ccc2ccc(=O)oc2c1)C1=CC(=O)C(C)(C)O1`, 3.55 µM (active).

On to `CC[C@H]1CN2CCc3cc(OC)c(OC)cc3[C@@H]2C[C@@H]1C[C@H]1NCCc2cc(OC)c(OC)cc21`, for which the Potency is 0.562 µM (active).

With `COc1ccc(-c2c(C)cc3oc(=O)cc(-c4ccccc4)c3c2C)cc1OC`, the Potency entry was “inactive”. Same read-out and setting: then `Cc1ccccc1-c1ccc(Nc2ccc(C(=O)N3CCOCC3)cc2)nn1`, with “inactive”.

As to `COc1ccc(S(=O)(=O)N2CCCCC2c2cc(C(=O)NCc3ccc(F)cc3)no2)cc1` (configuration not stated), the Potency result was “inactive”. Same read-out and setting: then `O=C(NCc1ccccc1)C(c1ccc(F)cc1)N1CCN(C(=O)C2CCCO2)CC1` (configuration not stated), with “inactive”; and `O=C(N/N=C/c1cccc(OCc2ccccc2)c1)c1ccc(Br)o1`, with “inactive”; and `Cc1ccc(C)c(-n2c(SCC(=O)O)nc3sc4c(c3c2=O)CCCC4)c1`, with “inactive”. Consider `O=C1NC[C@H](Cc2ccc(O)cc2)N(C[C@H]2CCCN2C[C@H](Cc2ccccc2)N2C[C@H](Cc3ccccc3)N(CCc3ccccc3)C(=O)C2=O)C1=O`, for which the Potency entry was “inactive”. On the same count and under the same terms, then `COc1ccc(-c2c(C)cc3oc(=O)cc(-c4ccccc4)c3c2C)cc1F`, with “inactive”; and `NCCCCC(C(=O)O)N(C(=O)OCc1ccccc1)C(=O)OCc1ccccc1` (configuration not stated), with “inactive”.
